This test addresses Genome polyprotein (dengue virus type 2) (UniProt P29990).
[1] abbreviates: Thailand/16681/1984, Concentration 25.0 uM, Number of replicates 1.0.

The whole screen tested about 2,000 compounds, of which about 110 (5.5%) showed an effect of 50% or more. The full list was thinned out, with strong results kept by preference.

As a reminder, the inhibition is the relative decrease from the control value, in per cent.

As to `CC(C)(CO)NC(=O)c1cc(Cl)cc(NS(=O)(=O)c2ccccc2)c1`, the inhibition by setting is: (Thailand/16681/1984, Concentration 49.5 uM, Number of replicates 2.0, Standard deviation 0.43077113751226487 %) -5.72%; (Thailand/16681/1984, Concentration 99.01 uM, Number of replicates 2.0, Standard deviation 0.028975789763845603 %) -4.57%; (Thailand/16681/1984, Concentration 198.0 uM, Number of replicates 2.0, Standard deviation 1.4999717780869397 %) -2.99%.
Consider `O=Cc1ccc(N2CCC(C(=O)NCc3cc(C(F)(F)F)ccc3C(F)(F)F)CC2)cc1`, for which the inhibition under setting [1] was determined as 1.04%.
With `Cn1cnc2[nH]c(C(=O)N3CC[C@H](c4c[nH]c5ccccc45)C3)cc21`, the inhibition is -2.49% (Thailand/16681/1984, Concentration 49.5 uM, Number of replicates 2.0, Standard deviation 2.003876801484884 %); -1.94% (Thailand/16681/1984, Concentration 99.01 uM, Number of replicates 2.0, Standard deviation 1.2772748269322285 %); -0.105% (Thailand/16681/1984, Concentration 198.0 uM, Number of replicates 2.0, Standard deviation 1.685869304282425 %).
In the case of `O=Cc1ccc(N2CCC(C(=O)Nc3cc(Cl)cc(Cl)c3O)CC2)cc1`, under setting [1], the inhibition came out at 98.2%.
With `O=Cc1ccc(N2CCC(C(=O)Nc3cc(Cl)c(O)c(Cl)c3)CC2)cc1`, the inhibition under setting [1] is 100%.
Same read-out and setting: the result for `O=Cc1ccc(N2CCC(C(=O)Nc3ccc(Cl)c(Cl)c3)CC2)cc1` reads 11.8%; that for `O=Cc1ccc(N2CCC(C(=O)Nc3cc(Cl)c(F)c(Cl)c3)CC2)cc1`, 13.1%.
Still for that read-out and setting: the result for `O=Cc1ccc(N2CCC(C(=O)Nc3c(Cl)cc(Cl)cc3Br)CC2)cc1` reads 13.4%; that for `O=Cc1ccc(N2CCC(C(=O)Nc3ccc([N+](=O)[O-])cc3Cl)CC2)cc1`, 23.5%.
Same read-out and setting: to `O=Cc1ccc(N2CCC(C(=O)Nc3cc(Cl)cc([N+](=O)[O-])c3O)CC2)cc1` belongs 90.5%; to `O=Cc1ccc(N2CCC(C(=O)Nc3ccc(O)cc3[N+](=O)[O-])CC2)cc1`, 24.5%; to `O=Cc1ccc(N2CCC(C(=O)Nc3cc(Cl)ccc3Br)CC2)cc1`, 13.8%.
`c1cnc2c(C3CCN(Cc4cnn5ccccc45)CC3)c[nH]c2c1`: the inhibition was -4.72% (Thailand/16681/1984, Concentration 49.5 uM, Number of replicates 2.0, Standard deviation 1.316281988110152 %); -3.44% (Thailand/16681/1984, Concentration 99.01 uM, Number of replicates 2.0, Standard deviation 2.2605015442223797 %); -2.08% (Thailand/16681/1984, Concentration 198.0 uM, Number of replicates 2.0, Standard deviation 0.9691516929362414 %).
In the case of `O=Cc1ccc(N2CCC(C(=O)N3CCN(C(=O)Cc4ccccc4)CC3)CC2)cc1`, the inhibition under setting [1] was 12.3%.
On the same count and under the same terms, the result for `CN(C)C1(CNC(=O)C2CCN(c3ccc(C=O)cc3)CC2)CCOCC1` reads 12.1%.
As for `NCc1ncc(C(=O)Nc2ccccc2N2CCC(CO)CC2)c(C(F)(F)F)n1`, the inhibition was 2.58% (Thailand/16681/1984, Concentration 49.5 uM, Number of replicates 2.0, Standard deviation 1.1543273279104322 %); 4.99% (Thailand/16681/1984, Concentration 99.01 uM, Number of replicates 2.0, Standard deviation 0.2964400275887672 %); 6.91% (Thailand/16681/1984, Concentration 198.0 uM, Number of replicates 2.0, Standard deviation 0.14686490832106133 %).
Consider `NCc1cccc(NC(=O)[C@H]2CN(C(=O)OCc3ccccc3)CC23CCOCC3)c1`, for which the inhibition is -2.83% (Thailand/16681/1984, Concentration 49.5 uM, Number of replicates 2.0, Standard deviation 3.4820905640560142 %); -1.08% (Thailand/16681/1984, Concentration 99.01 uM, Number of replicates 2.0, Standard deviation 3.010767204046265 %); -0.776% (Thailand/16681/1984, Concentration 198.0 uM, Number of replicates 2.0, Standard deviation 2.6769829613344203 %).
With `O=Cc1ccc(N2CCC(C(=O)Nc3ccc(OC(F)(F)F)cc3Cl)CC2)cc1`, the inhibition under setting [1] was 13.6%.
As to `COc1cc(COc2cncnc2)nc(N2CCNCC2)n1`, the inhibition by setting is: (Thailand/16681/1984, Concentration 49.5 uM, Number of replicates 2.0, Standard deviation 3.306986633712837 %) -2.35%; (Thailand/16681/1984, Concentration 99.01 uM, Number of replicates 2.0, Standard deviation 2.7720530174645646 %) -0.505%; (Thailand/16681/1984, Concentration 198.0 uM, Number of replicates 2.0, Standard deviation 2.4477408574870583 %) 0.524%.
`O=C(NCc1c[nH]nn1)c1cc(Cl)ccc1NS(=O)(=O)c1ccc(Oc2ccccc2Cl)cc1`: the inhibition reads like this: (Thailand/16681/1984, Concentration 49.5 uM, Number of replicates 2.0, Standard deviation 0.023138282657692737 %) 75.2%; (Thailand/16681/1984, Concentration 99.01 uM, Number of replicates 2.0, Standard deviation 0.008898717007196123 %) 63.2%; (Thailand/16681/1984, Concentration 198.0 uM, Number of replicates 2.0, Standard deviation 0.06140627240643217 %) 36.5%.
On to `Cc1ccc(CNC(=O)c2cc(Cl)ccc2NS(=O)(=O)c2ccc(Oc3ccccc3Cl)cc2)s1`, for which the inhibition runs as follows: (Thailand/16681/1984, Concentration 49.5 uM, Number of replicates 2.0, Standard deviation 0.032039697063193553 %) 83.2%; (Thailand/16681/1984, Concentration 99.01 uM, Number of replicates 2.0, Standard deviation 0.20602188771616411 %) 78.6%; (Thailand/16681/1984, Concentration 198.0 uM, Number of replicates 2.0, Standard deviation 0.539307027447943 %) 69.5%.
Turning to `O=C(NCc1cocn1)c1cc(Cl)ccc1NS(=O)(=O)c1ccc(Oc2ccccc2Cl)cc1`, the inhibition reads like this: (Thailand/16681/1984, Concentration 49.5 uM, Number of replicates 2.0, Standard deviation 0.2927162692291327 %) 78.5%; (Thailand/16681/1984, Concentration 99.01 uM, Number of replicates 2.0, Standard deviation 0.11144031356026086 %) 70.2%; (Thailand/16681/1984, Concentration 198.0 uM, Number of replicates 2.0, Standard deviation 0.4940824474713894 %) 60.8%.
As for `COc1cccc(Cn2cc(C3CCNCC3)c(C)n2)n1`, the inhibition was -3.33% (Thailand/16681/1984, Concentration 49.5 uM, Number of replicates 2.0, Standard deviation 0.5897033629115713 %); -3.64% (Thailand/16681/1984, Concentration 99.01 uM, Number of replicates 2.0, Standard deviation 0.7206939136220955 %); -3.79% (Thailand/16681/1984, Concentration 198.0 uM, Number of replicates 2.0, Standard deviation 2.0772079346215944 %).
For the molecule `CCCCCC(=O)N[C@H](C(=O)N1CCC[C@@H](N)C1)c1ccc(OCc2ccccc2)cc1`, the inhibition reads like this: (Thailand/16681/1984, Concentration 49.5 uM, Number of replicates 2.0, Standard deviation 1.275572557867722 %) -0.123%; (Thailand/16681/1984, Concentration 99.01 uM, Number of replicates 2.0, Standard deviation 1.3300520589416613 %) 0.674%; (Thailand/16681/1984, Concentration 198.0 uM, Number of replicates 2.0, Standard deviation 1.6287502093065211 %) 2.04%.
With `O=Cc1ccc(N2CCC(C(=O)NCCc3cccc4ccccc34)CC2)cc1`, the inhibition under setting [1] amounted to 11.1%.
`Cc1cc(CO)c2cccc(Cc3ccccc3C(=O)NCc3c(C)noc3C)c2n1`: the inhibition runs as follows: (Thailand/16681/1984, Concentration 49.95 uM, Number of replicates 2.0, Standard deviation 0.3226747127660098 %) -0.757%; (Thailand/16681/1984, Concentration 99.9 uM, Number of replicates 2.0, Standard deviation 0.21847019123152348 %) 0.39%.
Regarding `COc1ccc(F)c(-c2nn(C)cc2NC(=O)c2ccccc2C(F)(F)F)c1`, the inhibition (Thailand/16681/1984, Concentration 49.5 uM, Number of replicates 2.0, Standard deviation 3.583319549695768 %) was -2.64%; the inhibition (Thailand/16681/1984, Concentration 99.01 uM, Number of replicates 2.0, Standard deviation 4.648656873158677 %) is -2.47%; the inhibition (Thailand/16681/1984, Concentration 198.0 uM, Number of replicates 2.0, Standard deviation 3.7890463989356435 %) was -2.09%.
For `COc1ccc(F)cc1-c1ccccc1C(=O)Nc1cnn(C)c1`, the inhibition was -4.25% (Thailand/16681/1984, Concentration 49.5 uM, Number of replicates 2.0, Standard deviation 2.2581672831644526 %); -2.49% (Thailand/16681/1984, Concentration 99.01 uM, Number of replicates 2.0, Standard deviation 1.9365380229757554 %); -2.95% (Thailand/16681/1984, Concentration 198.0 uM, Number of replicates 2.0, Standard deviation 2.756548372009165 %).
In the case of `Cn1cc(NC(=O)c2ccccc2C(F)(F)F)c(-c2ccc(CO)cc2)n1`, the inhibition (Thailand/16681/1984, Concentration 49.5 uM, Number of replicates 2.0, Standard deviation 2.3161186941047496 %) is -4.04%; the inhibition (Thailand/16681/1984, Concentration 99.01 uM, Number of replicates 2.0, Standard deviation 3.5021876776391307 %) was -2.8%; the inhibition (Thailand/16681/1984, Concentration 198.0 uM, Number of replicates 2.0, Standard deviation 4.667974048773386 %) was -3.05%.
For `NC(=O)c1cccc(NC(=O)[C@@H](NC(=O)c2ccc(Oc3ccc(C(F)(F)F)cc3)cc2)c2ccc(OCc3ccccc3)cc2)c1`, the inhibition (Thailand/16681/1984, Concentration 49.5 uM, Number of replicates 2.0, Standard deviation 0.7362133947681709 %) is 6.2%; the inhibition (Thailand/16681/1984, Concentration 99.01 uM, Number of replicates 2.0, Standard deviation 0.5343411171689955 %) came out at 12.7%; the inhibition (Thailand/16681/1984, Concentration 198.0 uM, Number of replicates 2.0, Standard deviation 1.7800185360663037 %) was determined as 24.8%.

The record behind these values is ChEMBL document CHEMBL5606460, “ASAP - DENV-2 NS2B-NS3 protease fluorescence single point” (2024).
